In the library only some 11% were active in any assay of this set; here they are far more common.
Lmaj promast – Leishmania major promastigote growth inhibition, primary screen; Leishmania major promastigotes, resazurin fluorescence viability; inhibition, % at 10 µM; 200,000 compounds, 9% hits; in the data active = inhibition above about 50%;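 note: promastigotes grown with compound for 44 hours at 28 °C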
Ins promoter up – insulin promoter activators in MIN6 cells, imaging, high-content screening, mouse beta cells; MIN6 insulin promoter-GFP reporter; stronger effect = higher value; z-score at 5 µM; 190,000 compounds, 0.3% hits;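 active = z-score above 3 at 5 µM with at least 500 cells counted in the well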
Autophagy HCS – autophagy modulators in MEF cells, primary screen, imaging, high-content, MEF GFP-LC3; MEF GFP-LC3 puncta imaging; test concentration mostly 10 µM; calls only at 10 µM (by protocol); 190,000 compounds, 0.98% hits; AID 463193, 2010;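 active = percentage of spot-positive cells more than 3 SD above its plate mean, without a fluorescence outlier flag or 80% toxicity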;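 note: spot-positive cell cutoff set from DMSO-treated cells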
Insulin prom inh – inhibitors of insulin promoter-driven GFP, primary screen, imaging, TRM-6 cells (human fetal islet line), eGFP reporter, cell count; reporter expression induced with tamoxifen; inhibition, % at 2 µM; 130,000 compounds, 0.9% hits;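 active = inhibition above the mean plus 3 SD, with well images judged a real hit on visual review, cut at about 60% in these data, passing the limit was not always enough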
WT yeast gro inh – growth inhibition of WT strain, primary screen, mitochondrial fusion inhibitor project, WT and mutant strains, chemical genetic; inhibition, % at 10 µM; AID 1362, 2008; 190,000 compounds, 2.1% hits; mitochondrial fusion phenotypic screen; in the data active = inhibition above about 58%; tested in S. cerevisiae
* marks the source's active call; other numbers are inactive results; i = inactive; ? = inconclusive; . = no result shown; + = active, no number.

SMILES | Lmaj promast | Ins promoter up | Autophagy HCS | Insulin prom inh | WT yeast gro inh
COc1cc(C(=O)OCC(=O)c2c(N)n(C)c(=O)n(C)c2=O)ccc1OCCC(C)C | -6.2 | 0.81 | i | 25.0 | 3.6
c1ccc(Cn2cc(CNc3ccccc3)nn2)cc1 | . | -0.29 | . | . | .
COc1ccc(/C=N/NC(=O)CN(C2=NS(=O)(=O)c3ccccc32)c2ccccc2)cc1 | 56.2* | 0.01 | i | -25.9 | -7.0
CSc1ncc2c(n1)-c1cc(C)ccc1SC2 | 2.7 | 0.88 | i | -17.1 | -19.1
Cc1ccc(NC(=O)CSCC(=O)N2c3ccccc3CCc3ccccc32)cc1 | 66.5* | -0.7 | i | -41.7 | 41.5
CC1=C(C(=O)OC(C)(C)C)C(c2cccs2)NC(=O)N1 (configuration not stated) | 69.1* | 0.29 | i | -25.0 | 13.9
O=C(CN1CCN(C/C=C/c2ccccc2)CC1)Nc1ccccc1C(=O)NC1CC1 | . | -0.12 | . | . | .
O=[N+]([O-])c1nn(-c2ccccc2)[n+]([O-])c1N1CCN(c2ccccc2F)CC1 | 44.5 | . | i | 50.0 | -10.2
Cn1c(=O)c(Oc2ccc(F)cc2)c(O)c2ccccc21 | -9.2 | -0.05 | i | 64.3* | -10.8
CCN(CC)C(=S)NC(=O)c1cc(OC)c(OC)c(OC)c1 | -3.8 | 1.7 | i | . | 10.1
CN1C2C=C(N(CCc3ccccc3)C(=O)c3ccc(Cl)cc3)CC1CC2 (configuration not stated) | 1.9 | -0.95 | i | . | -0.8
CCC1Oc2ccc(C)cc2N(CC(=O)N(Cc2cccnc2)Cc2ccc(C)o2)C1=O (configuration not stated) | 100.3* | -0.22 | i | -6.9 | 0.3
Cn1c(=O)c2c(SCC(=O)N3CCCc4ccccc43)nc(CC(C)(C)C)nc2n(C)c1=O | 52.1* | 0.14 | ? | . | 55.0
Cc1c(Nc2nc3ccccc3nc2N2CCN(c3ccccc3)CC2)c(=O)n(-c2ccccc2)n1C | 53.1* | 1.09 | i | 6.1 | 16.3
CCC(=O)NC(c1ccc(C)cc1)c1cc([N+](=O)[O-])c2cccnc2c1O (configuration not stated) | -7.7 | -0.01 | i | 43.8 | 0.3
Cc1ccccc1NC(=S)NC(=O)CCc1ccccc1 | 99.8* | -0.4 | i | -74.2 | 12.1
COc1cc(OC)cc(C(=O)N[C@H](C(=O)Nc2nc3c(s2)CCCC3)C(C)C)c1 | 89.7* | -0.53 | i | -5.6 | -1.8
Cc1nn(C)c(C)c1/C=C(/C(=O)C(C)(C)C)n1cncn1 | . | 0.89 | . | . | .
Cn1c(N)c(C(=O)COC(=O)C2(c3cccc(F)c3)CCCC2)c(=O)n(C)c1=O | 14.0 | -0.2 | i | 12.5 | 14.3
COc1ccc(C(=O)CSc2nc3ccc([N+](=O)[O-])cc3[nH]2)cc1 | 19.6 | -0.49 | i | 17.6 | 3.7
Cc1c(Cl)cccc1NC(=S)NCCCN(C)C | 81.9* | 1.25 | i | 25.0 | -12.1
Cc1ccc(C(O)CSc2nnc(-c3ccc4ccccc4c3)n2C)cc1 (configuration not stated) | . | -1.1 | . | . | .
O=C(NC1(C(F)(F)F)NC(=O)N(c2ccc(F)c(Cl)c2)C1=O)c1ccncc1 (configuration not stated) | -2.4 | 4.5* | i | 26.7 | 9.1
c1ccc(-c2csc(N3CCN(c4ccccn4)CC3)n2)cc1 | -3.2 | -0.33 | i | 60.0 | 62.8*
O=C(NCCCO)c1cc([N+](=O)[O-])cc2c1C=Cc1ccccc1O2 | 96.5* | -1.05 | i | 0.0 | 1.2
SMILES | Lmaj promast | Ins promoter up | Autophagy HCS | Insulin prom inh | WT yeast gro inh
CCc1ccccc1NC(=S)NC1CC2CCCC(C1)N2Cc1cccs1 (configuration not stated) | 79.1* | -0.31 | i | . | 14.3
CCCCOC(=O)c1ccc(NC(=O)/C=C/c2cccs2)cc1 | -6.7 | 0.39 | i | . | 46.4
COc1ccc(-c2nnc3ccc(SCC(=O)Nc4nc5ccccc5s4)nn23)cc1OC | 0.8 | -0.26 | i | . | 8.8
C=CCc1cccc(CNc2nc3ccccc3n2C(C)C)c1O | 48.3 | -0.15 | i | . | 69.8*
O=C(NC(=S)NC1CCCCCC1)c1cncc(Br)c1 | 61.4* | -0.01 | i | -11.1 | 44.7
COc1ccc(NC(=O)Cc2coc3ccc4ccccc4c23)cc1S(=O)(=O)N1CCOCC1 | 78.3* | 0.63 | i | -29.6 | -16.9
Cc1cc(C)c2nc(/N=C(\N)NC(=O)Nc3ccccc3)nc(C)c2c1 | 100.3* | -0.06 | i | -5.4 | 58.1*

Compound activity: PubChem BioAssay, several laboratories
